This passage reports inhibition results from PubChem BioAssay.

Molecules are shown by their SMILES. Unmarked numbers belong to inactive results. How the calls were made is not given here.

For this test, the target named is Pantothenate synthetase (Mycobacterium tuberculosis (strain ATCC 25618 / H37Rv)) (UniProt P9WIL5). In words: Coupled enzyme confirmation of inhibitors against recombinant Mtb PanC (AID 375).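 Further: 0% = full reaction with vehicle and 100% = no enzyme background.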 The conditions noted are these: coupled enzyme assay; at 10 µM, hits give high values.
Chain of Pantothenate synthetase (Mycobacterium tuberculosis (strain ATCC 25618 / H37Rv)) (P9WIL5 whole entry, looked up): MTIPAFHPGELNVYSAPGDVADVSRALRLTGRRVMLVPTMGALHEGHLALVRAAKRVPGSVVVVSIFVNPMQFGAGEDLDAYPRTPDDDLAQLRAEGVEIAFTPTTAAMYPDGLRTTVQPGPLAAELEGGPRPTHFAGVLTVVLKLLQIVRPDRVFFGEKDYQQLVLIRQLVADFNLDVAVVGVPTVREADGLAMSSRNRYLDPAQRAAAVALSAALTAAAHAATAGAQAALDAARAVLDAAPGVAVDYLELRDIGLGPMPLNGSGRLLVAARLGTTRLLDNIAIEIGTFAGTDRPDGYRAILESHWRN
For the compound `O=C(CS(=O)(=O)Cc1ccccc1)N1CCc2ccccc2C1`, the inhibition (as a rule, how much of the control response was suppressed) is 1%.

In the case of `CCC(C)(C(=O)NC1CCCCC1)N(CC1CCCO1)C(=O)c1ccccn1` (configuration not stated), the inhibition is 0%. As to `Clc1ccc2nc(N3CCCCC3)[nH]c2c1`, the inhibition was 3%. The same measure for `CCCCn1nnnc1SCC(=O)Nc1cccc(C)n1`: 1%. The same measure for `Nc1nnn(Cc2ccccc2)n1`: 0%. Regarding `Cc1cc(C2C(C#N)=C(N)SC(N)=C2C#N)c(C)s1`, the inhibition was 0%.

In the case of `O=C1NCCCc2c1no[n+]2[O-]`, the inhibition is 18%. On to `Cc1nnc(SCCCn2c(N3CCCCC3)nc3c2c(=O)[nH]c(=O)n3C)s1`, for which the inhibition was 0%.

`Cn1c(=O)c2c(nc(SCCCO)n2Cc2ccccc2Cl)n(C)c1=O`: the inhibition is 3%. The same measure for `O=C(NCc1ccco1)C(c1ccco1)N(C(=O)Cn1nnc2ccccc21)c1ccc2c(c1)CCC2` (configuration not stated): 0%. `COC(=O)[C@H](C)NC(=O)NCc1ccc(F)cc1`: the inhibition is 1%. The same measure for `O=C1CCC(C(=O)N(Cc2ccco2)C2(C(=O)NC3CCCC3)CCCCC2)N1` (configuration not stated): 0%. Under `Fc1ccc(-n2c(Cc3ccccc3)nnc2SCc2nc(-c3cccs3)no2)cc1` stands 0%; under `Cc1ccc(S(=O)(=O)N(CC(=O)N2CCC(C(N)=O)CC2)c2cccc(C(F)(F)F)c2)cc1`, 0%. Under `c1ccc(-n2nnnc2OCCOc2nnnn2-c2ccccc2)cc1` stands 3%; under `O=C(NC1CCCCCC1)C1CCCN(S(=O)(=O)c2cccs2)C1` (configuration not stated), 0%; under `COc1cc(C(=O)N2CCN(c3cc(Cl)ccc3Cl)CC2)cc(OC)c1OC`, 1%.

As to `CCOC(=O)C1CCN(Cc2c(O)ccc3ccccc23)CC1`, the inhibition is 1%. Consider `Cc1cc2c(nn1)CCC/C2=N\O`, for which the inhibition is 2%. The same measure for `CCOC(=O)CN1CC23C=CC(O2)C(C(=O)Nc2ccc(OC)cc2OC)C3C1=O` (configuration not stated): 0%; for `COC(=O)C(C)C1Sc2ccccc2NC1=O` (configuration not stated): 11%; for `Cc1cc(C)n2c(SCC(=O)Nc3cc(C)on3)nnc2n1`: 17%.
